Drawing on PMC8384837, “Expanding the binding specificity for RNA recognition by a PUF domain”, this text covers binding signal for five sequences.

Common to all, as to assay: yeast three-hybrid, YBZ-1, SC-Leu-His + 0.5 mM 3-AT, 4 days
What all share (conditions): tags: N-Gal4 AD-HA kept; label: inside an RPR1-promoter hybrid RNA with tandem MS2 sites; ssRNA

Assay [1] has as its target PUM1 PUF domain R7-RER (Homo sapiens, UniProt Q14671 828-1176, S1079R;N1080E;E1083R). An outline of the steps:
(§1)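 The interaction score is the log change in how often each variant appears, from input to selection. Frequencies came from PCR-amplified, Illumina-sequenced repeat regions of Pumilio-1 PUF domain libraries grown in strain YBZ-1 (LexA–MS2 coat fusion, HIS3 reporter) alongside matching RNA elements. Input plates were SC-Leu and selection plates were SC-Leu-His + 0.5 mM 3-AT, each for four days, and the log2 calculation used a pseudocount of 1 where a variant was absent.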

In assay [2] the target is PUM1 PUF domain R1-RRQ (Homo sapiens, UniProt Q14671 828-1176, S863R). An outline of the steps:
as §1

Assay [3] has as its target PUM1 PUF domain R5-TRY (Homo sapiens, UniProt Q14671 828-1176, C1007T;Q1011Y). An outline of the steps: as §1
Assay [4] deals with PUM1 PUF domain R3-PFY (Homo sapiens, UniProt Q14671 828-1176, C935P;R936F;Q939Y). An outline of the steps: as §1
Assay [5] has as its target T1, PUM1 PUF domain R6-AFR (Homo sapiens, UniProt Q14671 828-1176, N1043A;Y1044F;Q1047R).
T1 sequence: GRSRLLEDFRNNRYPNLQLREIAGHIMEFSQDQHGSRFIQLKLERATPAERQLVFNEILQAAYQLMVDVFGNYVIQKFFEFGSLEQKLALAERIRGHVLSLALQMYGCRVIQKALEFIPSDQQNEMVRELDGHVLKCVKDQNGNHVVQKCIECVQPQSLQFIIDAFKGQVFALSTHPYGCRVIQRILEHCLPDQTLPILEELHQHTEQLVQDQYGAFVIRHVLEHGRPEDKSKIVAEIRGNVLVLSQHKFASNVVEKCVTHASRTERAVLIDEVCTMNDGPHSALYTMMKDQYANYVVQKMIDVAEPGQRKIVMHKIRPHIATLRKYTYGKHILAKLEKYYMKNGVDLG
An outline of the steps:
as §1

In assay [6] the target is PUM1 PUF domain R4-TRG (Homo sapiens, UniProt Q14671 828-1176, N971T;H972R;Q975G). An outline of the steps: as §1
Assay [7] deals with T2, PUM1 PUF domain R6-GYK (Homo sapiens, UniProt Q14671 828-1176, N1043G;Q1047K).
T2 sequence: T1 sequence with A216G, F217Y, R220K
An outline of the steps:
as §1

Assay [8] concerns the target T3, PUM1 PUF domain R6-NFL (Homo sapiens, UniProt Q14671 828-1176, Y1044F;Q1047L).
T3 sequence: T1 sequence with A216N, R220L
An outline of the steps:
as §1

The target in assay [9] is T4, PUM1 PUF domain R6-IYS (Homo sapiens, UniProt Q14671 828-1176, N1043I;Q1047S).
T4 sequence: T1 sequence with A216I, F217Y, R220S
An outline of the steps:
as §1

Assay [10] addresses PUM1 PUF domain R4-WSS (Homo sapiens, UniProt Q14671 828-1176, N971W;H972S;Q975S). An outline of the steps: as §1
In assay [11] the target is PUM1 PUF domain R5-RRI (Homo sapiens, UniProt Q14671 828-1176, C1007R;Q1011I). An outline of the steps: as §1
Assay [12] deals with PUM1 PUF domain R4-CMI (Homo sapiens, UniProt Q14671 828-1176, N971C;H972M;Q975I). An outline of the steps: as §1
Assay [13] addresses PUM1 PUF domain R4-DHV (Homo sapiens, UniProt Q14671 828-1176, N971D;Q975V). An outline of the steps: as §1
Assay [14] concerns the target PUM1 PUF domain R4-ANT (Homo sapiens, UniProt Q14671 828-1176, N971A;H972N;Q975T). An outline of the steps: as §1

Numbering of substitutions follows the chain as printed.

PUM1 PUF domain R1-RRQ, sequence (Q14671 828-1176 S863R): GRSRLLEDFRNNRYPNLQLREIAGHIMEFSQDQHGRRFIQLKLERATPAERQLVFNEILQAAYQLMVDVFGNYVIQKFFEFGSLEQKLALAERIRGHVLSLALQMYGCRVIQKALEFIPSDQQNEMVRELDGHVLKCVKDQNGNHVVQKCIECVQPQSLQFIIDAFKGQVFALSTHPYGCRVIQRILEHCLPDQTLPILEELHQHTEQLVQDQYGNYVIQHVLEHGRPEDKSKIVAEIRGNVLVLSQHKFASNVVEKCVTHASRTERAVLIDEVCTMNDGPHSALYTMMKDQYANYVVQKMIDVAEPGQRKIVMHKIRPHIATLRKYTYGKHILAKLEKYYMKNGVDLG
PUM1 PUF domain R4-WSS, sequence (Q14671 828-1176 N971W/H972S/Q975S): as the sequence (Q14671 828-1176 S863R) above, with R36S, N144W, H145S, Q148S counted along it
PUM1 PUF domain R5-RRI, sequence (Q14671 828-1176 C1007R/Q1011I): as the sequence (Q14671 828-1176 S863R) above, with R36S, C180R, Q184I counted along it

Turning to “GGCUAGAACUAGUGGAUCCCCCGGCGCCCGGCGGCUCGAGCCCGGGUAAGUUUAAAUAGUCUGCAUGCCGCCGGGCGCCAUGCCUGCAGGUCGACUCUAGAAAACAUG”, the binding signal in assay [1] is 4.54 log2 enrichment (interaction score).
As to “GGCUAGAACUAGUGGAUCCCCCGGCGCCCGGCGGCUCGAGCCCGGGUAAGUGUAAAUCGUCUGCAUGCCGCCGGGCGCCAUGCCUGCAGGUCGACUCUAGAAAACAUG”, in [2], the binding signal was 5.5 log2 enrichment (interaction score).
Consider “GGCUAGAACUAGUGGAUCCCCCGGCGCCCGGCGGCUCGAGCCCGGGUAAGUGUAAAUAGUCUGCAUGCCGCCGGGCGCCAUGCCUGCAGGUCGACUCUAGAAAACAUG”, for which the binding signal in [3] is 4.49 log2 enrichment (interaction score); in [4], 4.24 log2 enrichment (interaction score); in assay [5] it was 4.43 log2 enrichment (interaction score); in assay [6] it was 5.35 log2 enrichment (interaction score); in assay [7], 2.87 log2 enrichment (interaction score); in [8], 5.25 log2 enrichment (interaction score). The binding signal in assay [9] was 2.42 log2 enrichment (interaction score); in assay [10], 2.27 log2 enrichment (interaction score); in assay [11], 2.01 log2 enrichment (interaction score); in assay [12], 2.77 log2 enrichment (interaction score).
For the sequence “GGCUAGAACUAGUGGAUCCCCCGGCGCCCGGCGGCUCGAGCCCGGGUAAGUGUAAAUGGUCUGCAUGCCGCCGGGCGCCAUGCCUGCAGGUCGACUCUAGAAAACAUG”, in assay [2], the binding signal was 1.96 log2 enrichment (interaction score).
For “GGCUAGAACUAGUGGAUCCCCCGGCGCCCGGCGGCUCGAGCCCGGGUAAGUGUAUAUAGUCUGCAUGCCGCCGGGCGCCAUGCCUGCAGGUCGACUCUAGAAAACAUG”, the figures for the binding signal in assay [13], in [10] and in assay [14] were 6.27 log2 enrichment (interaction score), 4.4 log2 enrichment (interaction score) and 2.52 log2 enrichment (interaction score), respectively.
